Hit rate of the full screen: of about 190,000 compounds, about 3,100 (1.6%) were called active. No stated cut-off is given here; in the data, active means fold change above about 3.3; inconclusive means no clear call, values can overlap the other calls; inactive means below that. The list comes from a sample in which actives are over-represented; it also holds similar structures and randomly drawn compounds.
Experiment: activators of NF-kB expression in neurons, primary screen, cell-based, HTS (AID 1239)
Details: human neuronal cells, NF-kB reporter expression; at 12.5 µM; stronger effect = higher value

| Compound | fold change |
| --- | --- |
| Cc1cccc2c(=O)n3c(nc12)CCCCC3 | 1.11 (inactive) |
| COc1cccc(C(=O)NNC(=O)c2ccccc2Br)c1 | 1.05 (inactive) |
| N#CC1=C(N)Oc2[nH]c(=S)[nH]c(=O)c2C12C(=O)Nc1ccccc12 (centres undefined) | 1.09 (inactive) |
| CCOC(=O)C(C)n1nc(-c2ccccc2)c2ccccc2c1=O (centres undefined) | 0.91 (inactive) |
| COc1ccc(S(=O)(=O)N2CCCCCC2)cc1C(=O)OCC(=O)Nc1cc(C)on1 | 0.91 (inactive) |
| CCN(CC(=O)Nc1ccc(Cl)c(S(=O)(=O)N(C)C)c1)Cc1nc2ccccc2c(=O)[nH]1 | 0.79 (inactive) |
| CCCCCc1ccc(-c2ccc(OCC)cc2)nc1 | 1.81 (inactive) |
| c1ccc(C2=Nc3cccc4cccc(c34)N2)cc1 | 1.21 (inactive) |
| COc1cccc(C(=O)Nc2ccc(NC(=O)c3ccco3)cn2)c1 | 1.03 (inactive) |
| Cc1nc(-c2ccccc2)sc1C(=O)/C=C/N(C)C | 1.77 (inactive) |
| N#C/C=C\Oc1ccc(Cl)cc1N | 3.39 (active) |
| C/C(=N\OCC(=O)Nc1ccc(Br)cc1)c1cccs1 | 1.23 (inactive) |
| CCOc1ccc2nc(Nc3nc4ccc(NC(C)=O)cc4s3)sc2c1 | 0.85 (inactive) |
| CC(=O)Nc1ccn(Cc2c(F)cccc2Cl)n1 | 1.2 (inactive) |
| COc1ccc(/C=C(\C#N)C(=O)ONC2=NCCCCC2)cc1 | 1.26 (inactive) |
| O=C(NC(=S)Nc1cccc(-c2ccc(CO)o2)c1)c1cccs1 | 10.1 (active) |
| O=C(Nc1ccc(Oc2ccccc2)cc1)c1ccco1 | 4.89 (active) |
| NS(=O)(=O)c1cccc(NC(=O)CN2CCCc3ccccc32)c1 | 0.95 (inactive) |
| Cc1ccc(-n2c(C)cc(C(=O)CN3C(=O)C(=O)N(C4CCCC4)C3=O)c2C)cc1 | 0.71 (inactive) |
| COc1cccc(CN(C)CC(=O)Nc2ccccc2C(=O)Nc2ccccc2)c1 | 0.95 (inactive) |
| COc1cc(/C=N\Nc2ccc([N+](=O)[O-])cn2)ccc1OCC(=O)O | 1.24 (inactive) |
| COc1ccc(N2C(=O)/C(=C\c3ccco3)N=C2SCC(N)=O)cc1Cl | 1.3 (inactive) |

| Compound | fold change |
| --- | --- |
| C/[N+]([O-])=C\c1ccc([N+](=O)[O-])o1 | 0.83 (inactive) |
| Cn1c(N)c(C(=O)COC(=O)/C=C/c2ccc(OC(F)F)cc2)c(=O)n(C)c1=O | 1.25 (inactive) |
| CCN(CC)CCNS(=O)(=O)c1ccc(/C=C/C(=O)O)cc1 | 1.3 (inactive) |
| COc1ccccc1-c1cc(C(=O)N2CCCCC2)no1 | 6.86 (active) |
| CC(=O)c1ccc(N2CCN(CC(=O)Nc3ccccc3N3CCOCC3)CC2)cc1 | 1 (inactive) |
| O=C(c1cnn2ccccc12)N1CCc2ccccc21 | 3.74 (active) |
| COc1ccc(CC(=O)NC(C)CCc2ccccc2)cc1 (centres undefined) | 1.03 (inactive) |
| O=C(Nc1ccc2sc3ccccc3c(=O)c2c1)c1ccccc1Cl | 6.23 (active) |
| COc1ccc(C(=O)NC(=S)Nc2ccc(N3CCCC3)cc2)cc1OC | 0.99 (inactive) |
| N=C(N)SCc1cccc2ccccc12 | 0.88 (inactive) |
| CCN1CCN(Cc2nc3c(c(=O)n(C)c(=O)n3C)n2CC(=O)c2ccccc2)CC1 | 2.25 (inactive) |
| CCc1nnc(NC(=O)CCCSc2nc3ccccc3[nH]2)s1 | 1.01 (inactive) |
| Cn1cnnc1Sc1ccc(CN2CCN(C3CCCC3)C(CCO)C2)o1 (centres undefined) | 1.08 (inactive) |
| CCO/C=C1\C(=O)N(c2ccc(OCC)cc2)C(=O)c2ccccc21 | 1.05 (inactive) |
| COc1ccc2nc(Nc3nc(-c4ccncc4)cs3)sc2c1 | 1.6 (inactive) |
| CCOc1cc(C(=O)N2CCc3cc(OC)c(OC)cc3C2)ccc1OC(F)F | 4.22 (active) |
| CC(NCc1nc2ccccc2n1C)C12CC3CC(CC(C3)C1)C2 (centres undefined) | 0.85 (inactive) |
| CCn1cc(CN2CCCC(CNS(=O)(=O)Cc3ccccc3)C2)cn1 (centres undefined) | 0.89 (inactive) |
| CC1Cc2ccccc2N1S(=O)(=O)c1c(N)n(C)c(=O)n(C)c1=O (centres undefined) | 1.07 (inactive) |
| COc1cc(SC)ccc1C(=O)Nc1cc(C)ccn1 | 1.01 (inactive) |
| O=C(Nc1ccc(Br)cn1)c1ccc([N+](=O)[O-])o1 | 4.41 (active) |
| Cc1cc(Br)ccc1NC(=O)C1CCCO1 (centres undefined) | 1.18 (inactive) |

| Compound | fold change |
| --- | --- |
| Cn1nc(C(F)(F)F)c2cc(C(=O)N3CCOCC3)sc21 | 0.92 (inactive) |
| CC(NC(=O)Nc1ccc2c(c1)OCO2)c1ccncc1 (centres undefined) | 1.61 (inactive) |
| COc1ccc(-c2csc(NC(=O)COC(=O)c3ccc(Br)o3)n2)cc1 | 1.92 (inactive) |
| Cc1csc(SCC(=O)Nc2sccc2C#N)n1 | 5.12 (active) |
| COc1ccc(NC(=O)c2ccc(OC)cc2)cc1 | 4.29 (active) |
| Cn1cc(/C=C/c2nc3ccccc3c(=O)n2-c2cccc([N+](=O)[O-])c2)c2ccccc21 | 1.02 (inactive) |
| Cn1nnc2cc(C(=O)NCCC3=CCCCC3)ccc21 | 3.75 (active) |
| CCc1ccc2oc(-c3ccc(N)cc3)nc2c1 | 5.55 (active) |
| O=C(Nc1cccnc1)c1ccc2c(c1)OCO2 | 1.47 (inactive) |
| CCCCC(O)(CCCC)C(=O)NN(C(=O)CCl)c1ccccc1 | 4.9 (active) |
| COc1ccc(NC(=O)CSc2nc(C)cs2)cc1 | 1.38 (inactive) |
| O=c1[nH]c(CN2CCOCC2)nc2cc(Cl)ccc12 | 1.04 (inactive) |
| CC(C)CNC(=O)c1cc(-c2ccc(Br)cc2)on1 | 0.98 (inactive) |
| CCOc1ncccc1C(=O)OCc1cn2cc(Cl)ccc2n1 | 1.18 (inactive) |
| CCOc1ccc2cc(C#N)c(SCC(=O)OC)nc2c1 | 5.87 (active) |
| CC(=O)Nc1cccc(-c2cnc3ccccc3n2)c1 | 2.74 (inactive) |
| COc1ccc(O)c(C(=O)c2cnc3c(c2)c(-c2ccc(F)cc2)c(C#N)c(=O)n3C)c1 | 0.93 (inactive) |
| Cc1cc(C(C)(C)C)cc(C)c1N | 1.01 (inactive) |
| CC(CNC(=O)c1ccc(N)cc1)NC(=O)c1ccc(N)cc1 (centres undefined) | 1.46 (inactive) |
| O=C(O)CSCc1nc2ccccc2s1 | 0.98 (inactive) |
